From PubChem
sEH inhibitor: soluble epoxide hydrolase inhibitors, primary screen, biochemical, human sEH; Bifunctional epoxide hydrolase 2 (Homo sapiens), P34913; recombinant human sEH enzymatic activity assay; inhibition, % at 2 µM; hit rate 0.34% among 91,000; AID 707, 2007; in the data active means inhibition above about 80%
Target sequence (P34913 whole entry, looked up): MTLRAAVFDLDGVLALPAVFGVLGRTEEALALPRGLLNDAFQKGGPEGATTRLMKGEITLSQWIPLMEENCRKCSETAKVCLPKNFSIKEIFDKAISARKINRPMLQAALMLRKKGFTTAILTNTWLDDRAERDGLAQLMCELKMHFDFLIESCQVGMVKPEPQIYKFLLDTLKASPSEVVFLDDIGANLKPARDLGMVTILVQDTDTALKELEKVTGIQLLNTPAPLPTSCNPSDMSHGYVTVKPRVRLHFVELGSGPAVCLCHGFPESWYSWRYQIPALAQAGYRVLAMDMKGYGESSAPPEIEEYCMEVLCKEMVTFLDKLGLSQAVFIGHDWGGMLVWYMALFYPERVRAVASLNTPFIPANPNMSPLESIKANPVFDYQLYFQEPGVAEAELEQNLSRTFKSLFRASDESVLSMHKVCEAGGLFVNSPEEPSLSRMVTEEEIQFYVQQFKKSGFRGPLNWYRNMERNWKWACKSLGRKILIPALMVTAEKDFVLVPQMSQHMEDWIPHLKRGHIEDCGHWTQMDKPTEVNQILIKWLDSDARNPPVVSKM
sEH activator: soluble epoxide hydrolase activators, primary screen, biochemical, human sEH; Bifunctional epoxide hydrolase 2 (Homo sapiens), P34913; purified human sEH enzymatic activity, activator screen; activation, % at 2 µM; hit rate 0.04% among 91,000; AID 717, 2007; in the data active means activation above about 37%
CYP2C9 inh: blockers of cytochrome P450 2C9 activity – biochemical, luminescence, ADME assay, primary screen | P11712 | CYP2C9 Supersomes, luciferin-H conversion | inhibition, % at 5 µM | hit rate 20% among 96,000 | AID 777, 2007;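 active means blocking of liver enzyme CYP2C9 beyond about 50% at 5 µM, limit read from the data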
CYP2C19 act: human CYP2C19 activators, primary screen, biochemical, luminescence; Cytochrome P450 2C19 (Homo sapiens), P33261; recombinant CYP2C19, luciferin-H EGE luminescence; stronger effect = higher value; 0 = fully inhibited enzyme, 1 = untreated enzyme; activation factor at 5 µM; 96,000 tested, under 10 active;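 active means activation factor of at least 2 at 5 µM in the primary screen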;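 further: 0 = wells with 2.5 mM tranylcypromine and 1 = vehicle-only wells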
CYP2C9 act: human CYP2C9 activators, primary screen, biochemical, luminescence. activation factor at 5 µM. recombinant CYP2C9, luciferin-H conversion; stronger effect = higher value; factor 1 = untreated enzyme, 0 = blocked. hit rate 1.4% among 96,000;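 active means activation factor of 2 or more for CYP2C9 at a 5 µM dose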;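 further: 0 = sulfaphenazole-blocked wells and 1 = vehicle-only wells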
CYP2C19 inhib: blockers of cytochrome P450 2C19 activity – biochemical, luminescence, ADME assay, primary screen; P33261; CYP2C19 Supersomes, luciferin-H EGE luminescence, 30 min; inhibition, % at 5 µM; hit rate 21% among 96,000;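 active means CYP2C19 inhibition above a set limit at 5 µM in the primary screen, cut at about 50% in these data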;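 further: plate controls were negative control wells for no effect and 2.5 mM tranylcypromine positive control for full effect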
* hit, by the source's call; nt = not tested or not shown. Compounds with a hit are over-represented: about 27% of the library has one in this group of screens.

SMILES	sEH inhibitor	sEH activator	CYP2C9 inh	CYP2C19 act	CYP2C9 act	CYP2C19 inhib
Cc1cccc(CCNC(=O)C2CCCN(S(=O)(=O)c3cccc4nsnc34)C2)c1 (stereo unspecified)	nt	nt	48	0.6	0.5	35
COc1ccc(-c2ccc(C3C(C#N)=C(N)Oc4n[nH]c(C)c43)o2)cc1 (stereo unspecified)	-1	4	32	0.8	0.7	22
CCc1nnc(NC(=O)CSc2nnc(-c3cc4ccccc4cc3O)n2CC)s1	nt	nt	90*	0.5	0.1	52*
Cc1ccc(CNc2ccc(N3CCOCC3)cc2)s1	2	-4	18	0.4	0.8	65*
Cc1ccc2cc(C(c3nnnn3C(C)(C)C)N3CCCCCC3)c(=O)[nH]c2c1 (stereo unspecified)	4	-3	65*	0.7	0.3	32
Cc1cc(-n2nc(C)cc2C)nc(NS(=O)(=O)c2ccccc2Cl)n1	-5	8	52*	1	0.5	0
CCCCNC(=O)CC1SC(=NCC)N(CC)C1=O (stereo unspecified)	2	-4	-74	0.6	1.7	37
CCOC(=O)c1c(C)c(-c2ccccc2)n(CC(=O)N2CCCC2)c1C	-4	3	43	0.1	0.6	88*
CCN(CC)S(=O)(=O)c1ccc2oc(SCc3ccc(F)cc3)nc2c1	1	0	69*	0.8	0.3	25
COc1ccc(-c2nnc3sc(COc4ccccc4)nn23)cc1	nt	nt	26	0.6	0.7	36
N#Cc1ccccc1NC(=O)CSc1nnc(-c2ccccc2O)n1-c1ccccc1	-2	4	64*	0.7	0.4	33
Cc1ccccc1Cn1c(C(C)O)nc2ccccc21 (stereo unspecified)	-7	8	-3	0.4	1	59*
C=CCN=C(NC#N)SCCc1ccccc1	nt	nt	52*	0.1	0.5	93*
Cc1ccc(C)c(NC(=O)CSc2nnc(-c3ccncc3)n2N)c1	8	-7	92*	0.4	0.1	60*
Cc1ccc(N(C(=O)c2ccc3c(c2)OCO3)C2C=CS(=O)(=O)C2)cc1 (stereo unspecified)	nt	nt	22	0.6	0.8	44
COc1ccc(-n2nc(C(=O)NCC(=O)NCC3CCCO3)c3ccccc3c2=O)cc1Cl (stereo unspecified)	4	-7	60*	0.8	0.4	15
CCOc1ccc(C(C)(O)CN2CCOCC2)cc1 (stereo unspecified)	1	-1	3	0.9	1	14
CCn1c(SCc2nc(-c3cccs3)no2)nnc1-c1c[nH]c2ccccc12	1	-3	57*	0.9	0.4	15
Cc1cc(C)c2[nH]c(=O)c(CN(CC3CCCO3)C(=O)C3CCCO3)cc2c1 (stereo unspecified)	3	-2	-8	1	1.1	-2
CCC(=O)Nc1ccc(NC(=O)CN2CCCC(C)C2)c(Cl)c1 (stereo unspecified)	-14	16	6	1	0.9	3
COCCOC(=O)C1=C(C)N(Cc2ccccc2)C(=O)NC1c1ccc(OC)cc1 (stereo unspecified)	5	-6	74*	0	0.3	98*
O=C(c1ccc2snnc2c1)N1CCN(c2ccccc2)CC1	-8	10	65*	0	0.3	100*
C[C@H](NC(=O)OC(C)(C)C)c1nnc(SCC(=O)c2ccc(Cl)cc2)o1	-5	6	21	0.8	0.8	22
NC(=O)C1(N2CCCCC2)CCN(c2nc(-c3ccccc3)cs2)CC1	11	-10	88*	0	0.1	95*
CCOc1ccc(Br)cc1S(=O)(=O)NCCN(C)C	-10	12	-8	1.1	1.1	-14
SMILES	sEH inhibitor	sEH activator	CYP2C9 inh	CYP2C19 act	CYP2C9 act	CYP2C19 inhib
COC(=O)C(O)(CC(=O)Nc1cc(Cl)ccc1Cl)C(F)(F)F (stereo unspecified)	-6	8	nt	nt	nt	nt
CCOC(=O)C(C(=O)Nc1nccs1)C1CCCCC1 (stereo unspecified)	6	-6	77*	0.3	0.2	69*
Nc1nc(SCC(=O)NCC2CCCO2)n[nH]1 (stereo unspecified)	-4	-1	7	1.1	0.9	-5
COc1ccc2nc(NC(=O)CN(c3ccc(C)cc3)S(=O)(=O)c3c(C)nn(C)c3C)sc2c1	nt	nt	68*	0.5	0.3	48
COC(=O)CSc1nc(N2CCCCC2)c2c(c1C#N)CCCC2	-9	9	90*	0.3	0.1	68*
COc1ccc(N(C(=O)c2ccco2)C(C(=O)NC2CCCC2)c2cccs2)cc1OC (stereo unspecified)	0	0	nt	nt	nt	nt
COc1ccc(S(=O)(=O)N2CCN(c3ccc(C)cc3C)CC2)cc1OC	-2	1	52*	0.5	0.5	46
COc1cccc(N(CC(=O)N2CCN(C)CC2)S(=O)(=O)c2ccc(C)cc2)c1	13	-12	-2	1.1	1	-8
CC(=O)Nc1ccc(NS(=O)(=O)Cc2ccccc2)cc1	1	0	37	0.4	0.6	58*
CS(=O)(=O)N1CCN(c2c(Cl)cccc2[N+](=O)[O-])CC1	-5	8	15	0.8	0.8	21
O=C(C1CCN(S(=O)(=O)c2cccc3nsnc23)CC1)N1CCc2ccccc21	1	-3	44	0.5	0.6	51*
CCOC(=O)CSc1nnc(CNC(=O)c2cccs2)n1CCc1ccccc1	-10	8	14	0.6	0.9	36
CCn1c(SCC(=O)c2cccs2)nnc1-c1ccco1	-5	2	13	0.2	0.9	76*
COc1ccc(NC(=O)Nc2ccccc2F)cc1	55	-56	25	0.5	0.8	49
COc1ccc(S(=O)(=O)N2CCCC(C(=O)NCc3ccccn3)C2)cc1Cl (stereo unspecified)	8	-3	-59	0.6	1.6	36
Cc1nnc(SCC(=O)N2CCCCC2)n1CC1CCCO1 (stereo unspecified)	-9	9	nt	nt	nt	nt
COc1cccc(CNC(=O)C2CCCN(c3nn4c(=O)cc(C)nc4s3)C2)c1OC (stereo unspecified)	49	-49	10	0.6	0.9	37
COc1cccc(NC(=O)CNC(=O)c2ccc(F)cc2)c1	22	-18	42	0.5	0.6	53*
CCOC(=O)c1sc(NC(=O)/C=C/c2cnn(C)c2C)c(C(=O)OCC)c1C	-7	8	25	0.9	0.8	6
CC(C)NC(=O)C1CCCN(c2nnc(-n3cccc3)s2)C1 (stereo unspecified)	9	-10	22	0.5	0.8	53*
Cn1c(COc2ccc(Cl)cc2)nnc1SCc1ncc(-c2ccccc2)o1	-4	5	-49	0.6	1.5	45
Cn1c(N2CCCC2)nc2c1c(=O)n(Cc1ccc(Cl)cc1)c(=O)n2C	-4	2	21	0.9	0.8	13
CCC(C)N1CCN(C(=O)c2cccs2)CC1 (stereo unspecified)	-13	13	nt	nt	nt	nt
